# Data from PubChem BioAssay (NCATS).
# Results filed as inconclusive are left out. Where a call stands in place of a potency, no number is given. The source made the active and inactive calls. The call rests on the fitted dose curve; in most records, active means well fitted cell-killing curve with a large enough effect; inconclusive means small, poorly fitted or top-dose-only effect, or effect the other way; inactive means flat fitted curve, though single readings scatter.
# System: Es-2
# Assay: Primary qHTS to identify gynecologic anti-cancer compounds using libraries of approved drugs and bioactive compounds (AID 1345084); further: nearly all actives have a fitted effect of over 55% in size
# Settings: Gynecologic cancer cell panel viability, ATPlite luminescence, 48 h; series mostly up to 57.5 µM
# Outline: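 Measured: luminescence after ATPlite addition (15 min, RT). Exposure: 48 h, 37 C, 5% CO2.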
Compound,"activity change, negative = cytotoxicity",Potency
CC1(C)CC[C@]2(C(=O)O[C@@H]3O[C@H](CO)[C@@H](O)[C@H](O)[C@H]3O)CC[C@]3(C)C(=CCC4[C@@]5(C)CC[C@H](OC6OC(C(=O)O)C(OC7OC(CO)C(O)C(O)C7O)C(O)C6O)C(C)(C)C5CC[C@]43C)C2C1 (stereo partly specified),1.85% [at 11.6 µM] (inactive),–
COc1cccc(CN(C(=O)CC(C)(C)C)C2CC(C(=O)N3CCNCC3)N(Cc3ccc4c(c3)OCO4)C2)c1 (stereo unspecified),–,inactive
C/C=C(/C)C(=O)OC1CC(C)(C)CC2C3=CCC4C5(C)CCC(OC6OC(C)C(OC7OC(C(=O)O)C(O)C(OC8OC(CO)C(O)C(O)C8OC8OC(CO)C(O)C(O)C8O)C7O)C(O)C6O)C(C)(C)C5CCC4(C)C3(C)C(OC(=O)/C=C/C=C/C=C/CCC)C(OC(C)=O)C12CO (stereo unspecified),13.9% [at 6.55 µM] (inactive),–
Cc1ccc(-c2c(-c3nn(C)c4ncnc(N5CC[C@H](N6CCCCC6)C5)c34)cnn2C)cc1,–,inactive
O=C(O)c1cc(O[C@@H]2O[C@H](CO)[C@@H](O)[C@H](O)[C@H]2O)ccc1O,–,inactive
Nc1nc(COC(=O)c2ccc([N+](=O)[O-])cc2)nc(Nc2ccccc2)n1,–,inactive
C[C@@H]1O[C@@H](O[C@H]2[C@H](O[C@H]3[C@H](O[C@H]4CC[C@@]5(C)C(CC[C@]6(C)C5CC=C5[C@@H]7CC(C)(C)C[C@@H](O)[C@]7(C)CC[C@]56C)[C@@]4(C)CO)O[C@H](C(=O)O)[C@@H](O)[C@@H]3O)O[C@H](CO)[C@H](O)[C@@H]2O)[C@H](O)[C@H](O)[C@H]1O (stereo partly specified),0.369% [at 11.6 µM] (inactive),–
COc1cc(CO)ccc1O[C@@H]1O[C@H](CO)[C@@H](O)[C@H](O)[C@H]1O,–,inactive
COC(=O)c1c(CC=C(C)C)c(OC2OC(CO)C(O)C(O)C2O)c2ccccc2c1OC1OC(CO)C(O)C(O)C1O (stereo unspecified),–,inactive
COc1ccc(C2(O)c3c(ccc4c3OC(C)(CCC=C(C)C)C=C4)NC(=O)C2OC)cc1 (stereo unspecified),–,inactive
Cc1ccc(C)c(NC(=O)CNS(=O)(=O)c2ccc3[nH]c(=O)oc3c2)c1,–,inactive
CO[C@H]1c2cc(C(C)C)c(O)c(O)c2[C@@]23CCCC(C)(C)C2[C@@H]1OC3=O (stereo partly specified),–,inactive
CN[C@H](CNC(=O)N1CCC[C@@H]([C@@H](OCCNC(=O)OC)c2cccc(Cl)c2)C1)C[C@H]1CCCOC1,–,inactive
O=C(O)CCc1cc2ccoc2cc1O[C@@H]1O[C@H](CO)[C@@H](O)[C@H](O)[C@H]1O,–,inactive
CC(C)[C@@H](C(=O)O)N1Cc2c(cc(O)c3c2O[C@]2(C3)[C@H](C)CCC3C(C)(C)[C@H](O)[C@H](O)C[C@@]32C)C1=O (stereo partly specified),–,inactive
CCOC(=O)CSc1nc2c(sc3ccccc32)c(=O)n1CCCN1CCCC1,–,inactive
CC1CCC2(C(=O)O)CCC3(C)C(=CCC4C5(C)CCC(O)C(C)(C(=O)O)C5CCC43C)C2C1(C)O (stereo unspecified),–,inactive
Cc1ccccc1N1CCN(S(=O)(=O)C[C@]23CC[C@H](C[C@@H]2NC(=O)[C@@H](N)CCS(C)(=O)=O)C3(C)C)CC1,–,inactive
C/C=C(\C)C(=O)OCC1OC(OCC2OC(OC3(CO)OC(CO)C(O)C3O)C(O)C(O)C2O)C(O)C(O)C1O (stereo unspecified),–,inactive
COc1ccc(/C=C/C(=O)O[C@@H]2[C@@H](OC(C)=O)[C@@H](OC(C)=O)[C@H](O[C@H]3[C@@H]4C=CO[C@@H](O[C@@H]5O[C@H](CO)[C@@H](O)[C@H](O)[C@H]5O)[C@@H]4[C@@]4(CO)O[C@@H]34)O[C@H]2C)cc1,–,inactive
CC1=C2C[C@@]3(C)[C@@H](CCC[C@@H]3C)C[C@@]2(O)OC1=O,–,inactive
COC(=O)/C=C/c1ccc(O[C@@H]2O[C@H](CO)[C@@H](O)[C@H](O)[C@H]2O)cc1,–,inactive
FC(F)(F)Oc1ccc(-c2ccc3nnc(C(F)(F)F)n3c2)cc1,–,inactive
C=C(C(=O)O)C1CC(OC(=O)CC(C)CC)C2(C)CCCC(=C)C2C1 (stereo unspecified),–,inactive
CC(C)(O)C1CC=C(C(=O)OC[C@H]2O[C@@H](OC(=O)C3=CCC(C(C)(C)O)CC3)[C@H](O)[C@@H](O)[C@@H]2O)CC1 (stereo partly specified),–,inactive
C[C@@H]1O[C@@H](O[C@@H]2[C@@H](O)[C@H](O[C@@H]3[C@@H](O)[C@@H](O)[C@H](O[C@H]4[C@H](OC(=O)[C@]56CCC(C)(C)C[C@H]5C5=CCC7[C@@]8(C)C[C@H](O)[C@H](O[C@@H]9O[C@H](C(=O)O)[C@@H](O)[C@H](O)[C@H]9O)[C@@](C)(CO)C8[C@H](O)C[C@@]7(C)[C@]5(C)C[C@H]6O)O[C@@H](CO)[C@@H]4O)O[C@H]3C)OC[C@H]2O)[C@H](O)[C@H](O)[C@H]1O (stereo partly specified),7.92% [at 6.55 µM] (inactive),–
